Screening results: PubChem BioAssay, National Center for Advancing Translational Sciences (NCATS)
Tau fluor counter = counter-screen for tau fibril formation inhibitors. tau K18 P301L Alexa594 fluorescence, heparin fibrillization. Potency, µM (doses to about 57.7 µM), for the others: top-dose activity change, negative = decrease. 0.93% of 280,000 active. AID 1463; note: potency is the fitted concentration of half-maximal effect; nearly all actives have a fitted effect of over 55% in size
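Human tau K18 P301L (15 uM unlabeled, 0.24 uM Alexa 594-labeled) in 100 mM sodium acetate pH 7 with 20 uM heparin, 6 hr at 37 C. ThT 30 uM added, 1 hr ambient; Alexa 594 FP and total fluorescence read at 555/632 nm.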
Tau FP inhib = blocks human tau fibril formation measured by polarization | P10636 | K18 P301L tau heparin fibrillization, Alexa594 FP, 6 h | Potency, µM (doses to about 57.7 µM), for the others: at the highest dose activity, negative = inhibition, actives largely listed as inhibitors | 0.39% of 280,000 active | AID 1468; note: potency is the fitted concentration of half-maximal effect; nearly all actives have a fitted effect of over 55% in size
Target sequence (P10636 561-689 P618L limits assumed): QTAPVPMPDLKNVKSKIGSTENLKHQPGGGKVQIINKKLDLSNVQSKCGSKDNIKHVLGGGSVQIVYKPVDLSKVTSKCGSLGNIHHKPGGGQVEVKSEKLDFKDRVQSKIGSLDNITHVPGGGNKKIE
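Quantitative HTS format: compounds meet 15 uM recombinant K18 P301L tau and Alexa 594-tau tracer in 100 mM sodium acetate pH 7; 20 uM heparin triggers fibrillization at 37 C over 6 hr; FP gives the signal.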
JMJD2E inh = inhibitors of human JMJD2E histone demethylase; Potency, µM (titrated, usually from 57.1 µM), inactives show top-dose activity change, negative = inhibition, hits mostly inhibitors; 1.6% of 230,000 active; AID 2147; B2RXH2; JMJD2E catalytic domain, FDH-coupled NADH fluorescence (FDH is formaldehyde dehydrogenase);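 note: potency is the fitted concentration of half-maximal effect; 0% = wells with enzyme and -100% = buffer wells without enzyme; nearly all actives have a fitted effect of over 50% in size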
Target sequence (B2RXH2 1-337 limits assumed): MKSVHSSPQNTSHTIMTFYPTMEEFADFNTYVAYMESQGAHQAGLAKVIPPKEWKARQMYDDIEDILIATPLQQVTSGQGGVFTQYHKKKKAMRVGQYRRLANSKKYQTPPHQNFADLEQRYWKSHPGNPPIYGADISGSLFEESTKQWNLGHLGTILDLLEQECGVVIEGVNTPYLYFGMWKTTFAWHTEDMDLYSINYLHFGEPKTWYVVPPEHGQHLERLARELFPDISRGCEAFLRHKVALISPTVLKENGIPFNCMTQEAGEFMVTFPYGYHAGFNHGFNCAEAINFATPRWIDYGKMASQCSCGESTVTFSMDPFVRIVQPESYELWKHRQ
Coupling enz = inhibits coupling enzyme system, counter-screen for aldolase hits. coupling enzyme system counterscreen, AmpLite Red fluorescence. activity change, negative = inhibition, % at 58.2 µM, hits read low. AID 2472. 0.67% of 290,000 active; in the data active = activity change below about -30%
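Final compound at 57.5 uM, incubated 10 min at RT with coupling enzyme reagent (glyceraldehyde-3-phosphate), then 20 min with substrate and AmpLite Red detection. Fluorescence read at 525/598 nm; tests interference with the coupling assay, not aldolase inhibition.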
Sfp PPTase inh = Sfp phosphopantetheinyl transferase inhibition; Potency, µM, for the others: largest response in the series, negative = inhibition, actives largely listed as inhibitors; 3.5% of 310,000 active; Biochemical Sfp PPTase activity, qHTS;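 note: the enzyme is Sfp with the accession as filed and its product quenches rhodamine fluorescence; potency is the fitted concentration of half-maximal effect; 0% = enzyme reaction without inhibitor and -100% = no enzyme wells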
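Step 1, compound plus 15 nM Sfp-PPTase, 15 min, room temperature. Step 2, add rhodamine-CoA (5 uM) and BHQ-2-YbbR (12.5 uM). Step 3, read 525/598 nm fluorescence at 0 and 30 min.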
Tau fibril ThT = inhibitors of human tau fibril formation, thioflavin T binding; P10636; recombinant tau K18 P301L (four-repeat tau fragment), heparin-induced fibrillization, ThT fluorescence; Potency, µM (top dose mostly 57.4 µM), without a hit: at the highest dose activity, negative = inhibition, actives largely listed as inhibitors; 2.1% of 270,000 active; AID 1460; note: potency is the fitted concentration of half-maximal effect; nearly all actives have a fitted effect of over 55% in size
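In this qHTS, human K18 P301L tau is incubated with compound and heparin for 6 hr at 37 C, and Thioflavin T fluorescence then reports fibril load.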
Sfp inh conf = confirmation of Bacillus subtilis Sfp PPTase inhibitors; Sfp PPTase enzymatic assay, qHTS titration; 79% of 380 active; shares compounds with Sfp PPTase inh; AID 2701; Potency, µM (top dose mostly 114 µM), for the others: at the top dose activity change, negative = inhibition, usual class: inhibitors;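 note: potency is the fitted concentration of half-maximal effect; plate controls were uninhibited Sfp reaction for no effect and no enzyme control for full effect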
Target sequence (Q9F4F7 whole entry, looked up): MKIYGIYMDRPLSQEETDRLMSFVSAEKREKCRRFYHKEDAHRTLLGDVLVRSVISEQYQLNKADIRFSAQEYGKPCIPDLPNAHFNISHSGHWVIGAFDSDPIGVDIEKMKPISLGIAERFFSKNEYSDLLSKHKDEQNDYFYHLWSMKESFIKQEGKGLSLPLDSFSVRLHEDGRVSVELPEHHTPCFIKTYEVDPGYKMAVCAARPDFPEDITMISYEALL
Sfp gel assay = Inhibits B. subtilis Sfp phosphopantetheinylation; shares compounds with Sfp PPTase inh; 20% of 210 active; AID 2707; purified Sfp, gel-based phosphopantetheinylation read-out; Potency, µM, usual class: inhibitors;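 active = potency below 100 µM; inconclusive = dose-dependent response but potency above 100 µM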;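 note: band intensities scaled against SCH202676 control wells before curve fitting; potency is an IC50 for inhibitors of Sfp transfer activity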
Starred values were filed as active, the others as inactive; i = inactive; ? = inconclusive; / = no result given; ! = repeats disagree; [ ] = dose if it differs, or a comment. The list is not random: actives were taken first. Their share in the collection is about 5.3%. Unless noted, calls come from the whole dose curve; as a rule, active = well fitted curve in the direction sought with a large enough effect; inconclusive = small, poorly fitted or top-dose-only effect, or another doubt; inactive = no such curve, though single readings can be large; an effect the other way counts as inactive or inconclusive. Unless noted, % is set by controls: 0 for no effect and ±100 for the full control effect.

SMILES	Tau fluor counter	Tau FP inhib	JMJD2E inh	Coupling enz	Sfp PPTase inh	Tau fibril ThT	Sfp inh conf	Sfp gel assay
CCN(CC)CCOCCOC(=O)C1(c2ccccc2)CCCC1	-8%	0%	?	1	50µM*!	-5%	?	i
N#C/C(=C/c1ccc(N2CCCCC2)o1)c1cccc(F)c1	?	?	?	-29	2.8µM*	13µM*	21µM*	19µM*
C=CCn1c(-c2csc(-c3ccccc3)n2)n[nH]c1=S	-6%	5%	-7%	-1	-25%	?	/	/
CCN(C(=O)CCN1C(=O)/C(=C/c2ccccc2)SC1=S)C1CCS(=O)(=O)C1 (stereo unspecified)	/	/	/	/	3%	/	/	/
COc1ccc(CCNC(=O)CCCn2c(=O)c3cccn3c3ccc(F)cc32)cc1OC	8%	-15%	/	/	/	2%	/	/
COc1ccc(CNC(=O)c2cc3ccccn3n2)cc1OC	0%	3%	/	/	/	4%	/	/
COC(=O)c1c(NC(=O)COC(=O)c2ccc(Cl)cc2[N+](=O)[O-])sc2c1CCCCC2	-22%	2%	-9%	0	10µM*	-4%	?	/
O=c1cc(-c2ccccc2Cl)oc2c([N+](=O)[O-])ccc(O)c12	-8%[81.3 µM]	1%[81.3 µM]	/	1	-10%	?	/	/
O=C(NCCCn1ccnc1)c1nn2c(C(F)(F)F)cc(-c3ccc(Br)cc3)nc2c1Cl	21%	?	-1%	1	1.1µM*	?	?	/
Cc1cc([C@](C)(N)C(=O)O)ccc1P(=O)(O)O	-2%	4%	-20%	-1	-7%	-7%	/	/
CCOc1ccccc1NC(=S)N(CCCN1CCOCC1)Cc1cn(C)c2ccccc12	-22%	-2%	-4%	1	-3%	-15%	/	/
Nc1cccn2c(-c3ccc(Cl)cc3)cnc12	?	2%	?	-31*	16µM*	?	?	?
CN(C)c1ccc(-c2nc(NCCc3cnc[nH]3)c3ccccc3n2)cc1	/	/	/	-2	0%	/	/	/
Cc1ccccc1C(=O)Nc1ccc2oc(-c3ccc(Cl)c(Cl)c3)nc2c1	-21%	-4%	/	/	/	?	/	/
COc1ccccc1C(=O)Nc1ccnn1C1CCN(CCC(C)c2ccc(C)o2)CC1 (stereo unspecified)	/	/	/	1	50µM*	/	19µM*	/
Cc1nc(NC2CCCCC2)c2nc(-c3ccccc3)n(CCN3CCCC3)c2n1	-6%	-1%	?	7	0%	-6%	/	/
COc1ccc(OC)c(Nc2nc(C3CC3)nc3c2nnn3Cc2ccccc2)c1	?	5%	?	/	6%	-11%	/	/
Cc1cccc(N2CCC(N3CCN(C4CCCCC4)C(CCO)C3)CC2)c1C (stereo unspecified)	-39%	-57%	?	-10	10µM*	10µM*	-7%	i
O=C(O)CCc1ccc(-c2cccs2)o1	-27%	?	?	3	2.8µM*	?	6.6µM*	/
COc1ccccc1CNC(=O)Nc1cccs1	-18%	11%	3%	3	4µM*	-8%	24µM*	/
CCC1=C[C@@H]2CN(C1)Cc1c([nH]c3ccccc13)[C@@](C(=O)OC)(c1cc3c(cc1OC)N(C)[C@H]1[C@@](O)(C(=O)OC)[C@H](OC(C)=O)[C@]4(CC)C=CCN5CC[C@]31[C@@H]54)C2	/	/	/	-7	14µM*	/	?	56µM*
CCOc1ccccc1NC(=O)CSc1ccc2nc(-c3ccccc3)cn2n1	-7%	-9%	/	/	/	2%	/	/
O=C(O)COCc1nc2ccccc2s1	8%	-7%	3%	3	25µM*	/	-13%	?
COc1ccc(C2=Nn3c(nnc3-c3ccc(OC)cc3OC)SC2)c(OC)c1	/	/	/	1	5%	/	/	/
N#CCCn1nc(-c2ccccc2)cc1Nc1ccccc1NC(=O)C(F)(F)F	-23%	1%	0%	2	13%	-4%	/	/
SMILES	Tau fluor counter	Tau FP inhib	JMJD2E inh	Coupling enz	Sfp PPTase inh	Tau fibril ThT	Sfp inh conf	Sfp gel assay
O=C(c1ccc(-c2ccc([N+](=O)[O-])cc2)o1)N1CCCCC1	-22%	0%	-15%	0	16µM*	?	19µM*	?
COc1ccc(NC(=O)CC(C(=O)O)C(C)c2ccccc2)cc1 (stereo unspecified)	/	/	/	2	15%	/	/	/
Cc1cccc(Cn2c(CNS(=O)(=O)c3ccc4c(c3)CCCC4)nc3cccnc32)c1	-14%	5%	/	/	/	-11%	/	/
CC(C)(C)NC(=O)C(c1cccnc1)N(C(=O)c1ccc(Cl)nc1)C1CCCC1 (stereo unspecified)	-37%	-65%	0%	-51*	3.5µM*	13µM*	0%	i
COc1ccc(-n2c(C)cc(C(=O)CN3CCCCC3)c2C)cc1	-3%	1%	-26%	0	7%	-7%	/	/
CCCCCc1ccc(C)cc1O	/	/	/	/	29%	/	/	/
CCOc1ccc(NC(=O)c2nn(C)c3c2COc2ccccc2-3)cc1	-12%	-5%	/	/	/	-12%	/	/
CCc1c(C)sc(NC(=O)C2CCCCC2C(=O)O)c1C(N)=O (stereo unspecified)	-13%	?	?	0	4.5µM*	?	11µM*	/
CCOc1ccc2nc(SCC(=O)c3ccc(C)s3)sc2c1	?	-11%	-1%	-6	18µM*	?	?	i
CC(=O)O[C@H]1C(=O)[C@@]2(C)[C@H]([C@H](OC(=O)c3ccccc3)[C@]3(O)C[C@H](OC(=O)[C@H](O)C(NC(=O)c4ccccc4)c4ccccc4)C(C)=C1C3(C)C)[C@]1(OC(C)=O)CO[C@@H]1C[C@@H]2O (stereo partly specified)	-18%	-12%	-22%	0	10µM*	?	30µM*	i
c1ccc(OCc2nnc3sc(-c4cccs4)nn23)cc1	-14%	?	-18%	-5	10µM*	?	9.4µM*	/
Cc1ccccc1-n1nc(-c2ccc(N)cc2)cc1N	-12%	4%	-18%	2	14µM*	?	2%	i
O=C(O)Cn1ncc2c1-c1ccoc1CC2	-14%	?	?	-38*	45µM*	?	?	/
